What all share (type): functional
Experiment [1] deals with Plasmodium falciparum. The experiment in a line: GSK_TCMDC: Inhibition of Plasmodium falciparum 3D7 in whole red blood cells, using parasite LDH activity as an index of growth. Test compounds present at 2uM.
For experiment [2], the system named is Plasmodium falciparum. The experiment in a line: GSK_TCMDC: Inhibition of Plasmodium falciparum Dd2 in whole red blood cells, using parasite LDH activity as an index of growth. Test compounds present at 2uM.
For experiment [3], the system named is HepG2. The experiment in a line: GSK_TCMDC: Percent inhibition of human HepG2 cell line. Test compounds present at 10uM.

As usually defined, the Inhibition is the drop in the measured response relative to a control, in per cent. High values mean a response far below the control, low ones a response near the control. For the compound `C=CCOC(=O)O[C@@H]1[C@@H](OC(=O)OCC=C)[C@@H](OC)O[C@H](COC(c2ccccc2)(c2ccccc2)c2ccccc2)[C@H]1OC(=O)OCC=C`, the figures for the Inhibition in experiment [1], in experiment [2] and in experiment [3] were 95%, 96% and 5%, respectively.

`CCCc1cc(OC)c(CC2c3cc(O)c(Cl)cc3CCN2C)cc1OC.Cl` (stereo not given): the Inhibition in experiment [1] is on record as 100%; in experiment [2], 99%; in experiment [3] it was 19%.

Regarding `CC(C)(C)NC(=O)COC(=O)c1c2c(nc3ccccc13)C(=Cc1ccc3c(c1)OCO3)CCC2`, the Inhibition in experiment [1] came out at 90%; in experiment [2], 82%; in experiment [3], 7%.

`COc1ccc(C2CCN(C#N)C2)cc1OC1CCCC1` (stereo not given): the Inhibition in experiment [1] turned out to be 100%; in experiment [2], 97%; in experiment [3], 9%.

On to `O=C(Nc1ccc(OC(F)(F)F)cc1)Nc1ccc([N+](=O)[O-])cc1`, for which the figures for the Inhibition in experiment [1], in experiment [2] and in experiment [3] were 100%, 100% and 41%, respectively.

As for `FC(F)(F)c1ccc2[nH]ccc(=NN=Cc3ccccc3Cl)c2c1`, the figures for the Inhibition in experiment [1], in experiment [2] and in experiment [3] were 100%, 83% and 0%, respectively.

For `Cc1cc(N2CCN(C)CC2)nc2ccc(NC(=O)c3cccc(N(C)C)c3)cc12`, the Inhibition turned out to be 85% in experiment [1], 23% in experiment [2] and 9% in experiment [3].

In the case of `Cc1cc(N[C@@H](CC(C)C)C(=O)NCCOc2ccccc2)nc(NCC2CCCCC2)n1.O=C(O)C(F)(F)F`, the figures for the Inhibition in experiment [1], in experiment [2] and in experiment [3] were 97%, 53% and 24%, respectively.

On to `Br.c1ccc(-c2ccc(-c3csc(Nc4ccncc4)n3)cc2)cc1`, for which the Inhibition worked out at 100% in experiment [1], 97% in experiment [2] and 30% in experiment [3].

For the compound `CN1CCN(CCCN(Cc2cccc(-c3ccc(CNCCc4ccccc4)cc3)c2)C(=O)Nc2ccccc2)CC1.O=C(O)C(F)(F)F`, the Inhibition in experiment [1] was 100%; in experiment [2], 91%; in experiment [3], 61%.

For the origin of these results see ChEMBL document CHEMBL1157539, “Thousands of chemical starting points for antimalarial lead identification” (Nature, 2010).
